Among the data in PubChem BioAssay (NCATS) are Potency and outcome values, retold here.

Assay [1] is described as follows: qHTS to identify inhibitors of the type 1 interferon - major histocompatibility complex class I in skeletal muscle: primary screen against the NCATS LOPAC collection (AID 1347405).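 Note: lytic HiBiT luminescence reporting HLA-B protein level.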 Note: potency is the fitted concentration of half-maximal effect. The method, boiled down: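 Immortalized human C25cl48 myoblasts with HiBiT knocked into endogenous HLA-B*08:01 were stimulated with 4.0 ng/ml IFN-beta and given compounds in a 7-point, 1:4.3 titration from 46 uM final; after 24 hrs, lytic HiBiT luminescence was read.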

Assay [2] in a line: qHTS to identify inhibitors of the type 1 interferon - major histocompatibility complex class I in skeletal muscle: primary screen against the NCATS Pharmaceutical Collection (AID 1347407).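 Note: luminescence of HiBiT knocked into endogenous HLA-B as interferon-induced MHC class I level.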 Note: potency is the fitted concentration of half-maximal effect. The procedure, abridged:
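A qHTS format is used: 8-point, 1:5 compound series with 46 uM top final concentration, applied alongside 4 ng/ml IFN-beta to HLA-B*08:01-HiBiT knock-in myoblasts. Luminescence is measured after 24 h treatment.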

The nature of assay [3]: qHTS for inhibitors of adenylyl cyclases using a fission yeast platform: a pilot screen against the NCATS LOPAC library (AID 1347410). The procedure, abridged:
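Inhibition of GNAS-stimulated AC9 activity in S. pombe was inferred from derepression of a PKA-repressed fbp1-GFP reporter, measured as cytometric fluorescence after 18 h at 30C with compounds at up to 57 µM.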

The nature of assay [4]: qHTS to identify inhibitors of the type 1 interferon - major histocompatibility complex class I in skeletal muscle: primary screen against the NCATS Mechanism Interrogation Plate v5.0 (MIPE) Libary (AID 1347411). Note: nearly all actives have a fitted effect of over 65% in size. Note: potency is the fitted concentration of half-maximal effect. The method, boiled down: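 Immortalized human C25cl48 myoblasts with HiBit knocked into endogenous HLA-B*08:01 were stimulated with 4.0 ng/ml IFN-beta and exposed to compounds (11-point 1:3 titration, top 46 uM final) for 24 hrs at 37 C; HiBiT lytic luminescence measured.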

Assay [5] concerns the target Protein phosphatase 1D (Homo sapiens) (UniProt O15297). Put plainly: RapidFire Mass Spectrometry qHTS Assay for Modulators of WT P53-Induced Phosphatase 1 (WIP1) (AID 1347424).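 Note: amount of dephosphorylated VEPPL-S-QETFS peptide product formed by WIP1; series mostly up to about 63 µM.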 The procedure, abridged: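 WIP1 (10 nM final) was preincubated 1 h at room temperature with compounds in Tris-HCl pH 7.5, 30 mM MgCl2, TCEP, EGTA, BSA; 2 uM VEPPL-pS-QETFS phosphopeptide was added for 5 min, quenched with formic acid, and dephosphorylated product quantified by RapidFire MS.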

Assay [6] shares this target. The experiment in a line: Rhodamine-PBP qHTS Assay for Modulators of WT P53-Induced Phosphatase 1 (WIP1) (AID 1347425). The procedure, abridged:
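WIP1 (5 nM final) was preincubated with compound for 1 hour at room temperature. It then dephosphorylated 10 uM VEPPL-pS-QETFS peptide in Tris-HCl pH 7.5 with 30 mM MgCl2. Released Pi was detected by 10 uM Rh-PBP fluorescence (ex 525/em 598 nm) read at 1-min intervals for 11 min, as delta f1 - f0.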

Assay [7] in a line: Validation qHTS assay for inhibitors of Activation Induced Cytidine Deaminase (AID): UDG Counterscreen signal (AID 1347427). The method, boiled down: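 Counterscreen read of UDG activity (2 U/mL, 4/3x) in the FRET deamination format with AID (1 uM, 4/3x), DJC20/DJC23 substrates (250 nM, 4x), 4 h at room temperature. NaOH stop, fluorescence at 560 ex/665 em.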
In assay [8] the target is Single-stranded DNA cytosine deaminase (Homo sapiens) (UniProt Q9GZX7). The experiment in a line: Validation qHTS assay for inhibitors of Activation Induced Cytidine Deaminase (AID): AID signal (AID 1347429). The method, boiled down: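 AID and UDG were combined and compounds added at final up to 114 uM, then DJC20/DJC23 FRET substrate was added for 4 hr at room temperature. NaOH was then added for 30 min before fluorescence was read at 540/590 nm.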

Each structure is given as a SMILES string. Records with an inconclusive call do not appear. Active and inactive are the calls of the source. Calls come from the whole dose curve; as a rule, active = well fitted curve in the direction sought with a large enough effect; inconclusive = small, poorly fitted or top-dose-only effect, or another doubt; inactive = no such curve, though single readings can be large; an effect the other way counts as inactive or inconclusive.

Chain of Protein phosphatase 1D (Homo sapiens) (O15297 whole entry, looked up): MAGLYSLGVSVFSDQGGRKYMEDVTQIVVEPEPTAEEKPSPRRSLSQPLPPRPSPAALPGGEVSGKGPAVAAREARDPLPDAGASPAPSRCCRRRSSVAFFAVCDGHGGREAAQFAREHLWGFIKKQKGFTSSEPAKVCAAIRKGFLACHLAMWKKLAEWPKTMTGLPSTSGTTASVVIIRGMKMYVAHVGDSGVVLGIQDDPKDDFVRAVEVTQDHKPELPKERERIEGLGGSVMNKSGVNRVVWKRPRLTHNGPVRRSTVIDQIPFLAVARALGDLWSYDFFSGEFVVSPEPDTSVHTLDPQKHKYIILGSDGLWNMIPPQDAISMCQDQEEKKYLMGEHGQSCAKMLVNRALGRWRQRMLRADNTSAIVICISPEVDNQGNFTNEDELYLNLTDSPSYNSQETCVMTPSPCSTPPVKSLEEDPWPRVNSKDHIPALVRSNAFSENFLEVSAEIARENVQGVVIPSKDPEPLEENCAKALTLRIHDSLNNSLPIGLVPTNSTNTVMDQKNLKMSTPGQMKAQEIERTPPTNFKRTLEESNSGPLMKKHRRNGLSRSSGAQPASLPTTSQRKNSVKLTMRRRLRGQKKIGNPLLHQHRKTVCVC
Chain of Single-stranded DNA cytosine deaminase (Homo sapiens) (Q9GZX7 whole entry, looked up): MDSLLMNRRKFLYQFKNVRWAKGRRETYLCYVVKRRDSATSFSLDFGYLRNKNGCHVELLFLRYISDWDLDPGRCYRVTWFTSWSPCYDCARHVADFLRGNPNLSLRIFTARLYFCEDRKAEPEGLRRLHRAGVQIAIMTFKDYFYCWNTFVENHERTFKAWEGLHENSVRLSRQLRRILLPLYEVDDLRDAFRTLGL

In the case of `CN1CCN(C2=Nc3cc(Cl)ccc3Nc3ccccc32)CC1`, the Potency result in assay [1], in assay [2], in assay [4], in assay [5], in assay [7] and in assay [8] was “inactive” throughout. The call in assay [3] and in assay [6] was inactive.

As for `COc1ccccc1OCCNCC(O)COc1cccc2[nH]c3ccccc3c12` (stereo not given), the Potency result in assay [1], in assay [2], in assay [5], in assay [7] and in assay [8] was “inactive” in each case. In addition, the outcome in assay [3] and in assay [6] was inactive.

Turning to `Clc1ccc(C(c2ccccc2Cl)C(Cl)Cl)cc1` (stereo not given), the Potency result in assay [1], in assay [2], in assay [5], in assay [7] and in assay [8] was “inactive” each time. The call in assay [3] and in assay [6] was inactive.

As for `CN(C)CCOC(c1ccccc1)c1ccccc1`, the Potency entry in assay [1], in assay [2], in assay [4], in assay [5], in assay [7] and in assay [8] was “inactive” throughout. For the same compound, the result in assay [3] and in assay [6] was inactive.

Regarding `NCCc1cnc[nH]1`, the Potency entry in assay [1], in assay [2], in assay [4], in assay [5], in assay [7] and in assay [8] was “inactive” in each case. Also, the call in assay [3] and in assay [6] was inactive.

Turning to `CN(C)c1nc(N(C)C)nc(N(C)C)n1`, the Potency entry in assay [1], in assay [2], in assay [4], in assay [5], in assay [7] and in assay [8] was “inactive” in each case. Further, the compound was classed as inactive in assay [3] and in assay [6].

Regarding `CC1COc2c(N3CCN(C)CC3)c(F)cc3c(=O)c(C(=O)O)cn1c23` (stereo not given), the Potency entry in assay [1], in assay [2], in assay [4] and in assay [5] was “inactive” throughout. In addition, the compound was called inactive in assay [3] and in assay [6].

Take `Cc1cnc(C(=O)NCCc2ccc(S(=O)(=O)NC(=O)NC3CCCCC3)cc2)cn1`: the Potency entry in assay [1], in assay [2], in assay [4], in assay [5], in assay [7] and in assay [8] was “inactive” throughout. The result in assay [3] and in assay [6] was inactive.

`Nc1nnc(-c2cccc(Cl)c2Cl)c(N)n1`: the Potency entry in assay [1], in assay [2], in assay [4] and in assay [5] was “inactive” in each case. Besides, the compound was classed as inactive in assay [3] and in assay [6].

On to `CC(CCc1ccc(O)cc1)NCCc1ccc(O)c(O)c1` (stereo not given), for which the Potency result in assay [1], in assay [2], in assay [5], in assay [7] and in assay [8] was “inactive” in each case. Moreover, the compound was classed as inactive in assay [3] and in assay [6].

On to `COc1ccc(C2CNC(=O)C2)cc1OC1CCCC1` (stereo not given), for which the Potency entry in assay [1], in assay [2], in assay [4], in assay [5], in assay [7] and in assay [8] was “inactive” throughout. Moreover, the compound was classed as inactive in assay [3] and in assay [6].

As to `CC[C@@]1(O)C(=O)OCc2c1cc1n(c2=O)Cc2cc3c(CN(C)C)c(O)ccc3nc2-1`, the values for the Potency in assay [1] and in assay [2] were 3.55 µM (active) and 10.5 µM (active), respectively. Also, the result in assay [3] and in assay [6] was inactive. Besides, the Potency entry in assay [5] is “inactive”.

As for `CN1C(C(=O)Nc2ccccn2)=C(O)c2ccccc2S1(=O)=O`, the Potency entry in assay [1], in assay [2], in assay [4], in assay [5], in assay [7] and in assay [8] was “inactive” each time. Further, the call in assay [3] and in assay [6] was inactive.

In the case of `CN(Cc1cnc2nc(N)nc(N)c2n1)c1ccc(C(=O)N[C@@H](CCC(=O)O)C(=O)O)cc1`, the Potency result in assay [1], in assay [2], in assay [4], in assay [5], in assay [7] and in assay [8] was “inactive” throughout. Also, the outcome in assay [3] and in assay [6] was inactive.

As for `NC12CC3CC(CC(C3)C1)C2`, the Potency entry in assay [1], in assay [4], in assay [5], in assay [7] and in assay [8] was “inactive” each time. Besides, the compound was classed as inactive in assay [3] and in assay [6].

For `CC(=O)OCC(CCn1cnc2cnc(N)nc21)COC(C)=O`, the Potency result in assay [1], in assay [4] and in assay [5] was “inactive” each time. The compound was called inactive in assay [3] and in assay [6].

For the compound `NCCCCCC(=O)O`, the Potency result in assay [1], in assay [4], in assay [5], in assay [7] and in assay [8] was “inactive” in each case. For the same compound, the call in assay [3] and in assay [6] was inactive.

`COc1ccccc1N1CCN(CC(O)COc2cccc3ccccc23)CC1` (stereo not given): the Potency result in assay [1], in assay [4], in assay [5], in assay [7] and in assay [8] was “inactive” throughout. The compound was classed as inactive in assay [3] and in assay [6].

As for `Cc1cc(C(C)(C)C)cc(C)c1CC1=NCCN1`, the Potency entry in assay [1], in assay [4], in assay [5], in assay [7] and in assay [8] was “inactive” in each case. Besides, the outcome in assay [3] and in assay [6] was inactive.

As for `O=c1c(-c2ccc(O)cc2)coc2cc(O)cc(O)c12`, the results for the Potency in assay [1] and in assay [4] were 17.8 µM (active) and 9.51 µM (active), respectively. The compound was classed as inactive in assay [3] and in assay [6]. Besides, the Potency entry in assay [5], in assay [7] and in assay [8] was “inactive” in each case.

As for `CCOC(=O)Nc1ccc(NCc2ccc(F)cc2)nc1N`, the Potency entry in assay [1], in assay [4] and in assay [5] was “inactive” in each case. Besides, the compound was called inactive in assay [3].

With `Nc1c2c(nc3ccccc13)CCCC2`, the Potency result in assay [1], in assay [4], in assay [5], in assay [7] and in assay [8] was “inactive” in each case. Further, the result in assay [3] and in assay [6] was inactive.

As to `O=C1N(c2ccccc2)c2ccccc2C1(Cc1ccncc1)Cc1ccncc1`, the Potency entry in assay [1], in assay [4], in assay [5], in assay [7] and in assay [8] was “inactive” each time. Further, the outcome in assay [3] and in assay [6] was inactive.
